# Measurements reported in PubChem BioAssay (EPA / NIEHS).
# Active and inactive are the calls of the source. How the source made its calls: active means hit-call score of the fitted dose curve at least 0.9, where 1 is the maximum; inactive means score below 0.9.
# Tests used:
# [1] = molecular target: Transcription factor E2F1 (Homo sapiens) (UniProt Q01094); test: ATG_E2F_CIS: Attagene CIS-FACTORIAL HepG2 Assay for human E2F Transcription Factor 1 (AID 2282935); conditions: HepG2 Attagene cis-reporter, E2F reporter RNA transcripts; actives raise or lower the signal
# Sequence of Transcription factor E2F1 (Homo sapiens) (Q01094 whole entry, looked up): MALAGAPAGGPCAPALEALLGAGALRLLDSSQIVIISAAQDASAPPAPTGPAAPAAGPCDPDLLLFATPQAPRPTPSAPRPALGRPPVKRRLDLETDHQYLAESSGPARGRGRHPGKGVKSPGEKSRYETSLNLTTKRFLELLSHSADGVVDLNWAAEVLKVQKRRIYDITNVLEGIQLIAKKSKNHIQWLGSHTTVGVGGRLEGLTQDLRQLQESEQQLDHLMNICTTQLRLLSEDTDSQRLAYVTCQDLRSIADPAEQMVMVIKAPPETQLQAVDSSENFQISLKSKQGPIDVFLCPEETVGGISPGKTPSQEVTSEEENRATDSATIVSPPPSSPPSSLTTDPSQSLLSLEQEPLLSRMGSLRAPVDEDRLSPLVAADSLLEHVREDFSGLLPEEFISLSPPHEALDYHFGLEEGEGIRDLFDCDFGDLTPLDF
# In short: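 Endogenous E2F1 activity read through cis-promoter reporter units transfected into HepG2. After 24 h compound treatment, reporter mRNA measured by RT-PCR, HpaI digestion and capillary electrophoresis. Bidirectional fit versus DMSO.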
# [2] = ATG_E_Box_CIS: Attagene CIS-FACTORIAL HepG2 Assay for human Enhancer Box (E-box) (AID 2282936); conditions: HepG2 E-box cis-reporter transcription, actives raise or lower the signal
# In short: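 HepG2 cells transiently transfected with multiplexed cis-element reporter units, dosed 24 h; reporter mRNA quantified by RT-PCR, 6-FAM labelling, HpaI digestion and capillary electrophoresis. E-box (USF1) signal fitted bidirectionally vs DMSO.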
# [3] = ATG_M_61_CIS: Attagene CIS-FACTORIAL HepG2 Assay for M61 Transcription Factor (Internal Marker) (AID 2282937); conditions: HepG2 Attagene CIS-FACTORIAL M61 internal marker reporter; actives raise or lower the signal
# In short: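 Readout is reporter mRNA by RT-PCR, fluorescent primer extension and capillary electrophoresis, with gain or loss fitted relative to DMSO. Transfected HepG2 cells carrying endogenous-TF-driven cis reporters were exposed to chemicals for 24 hours.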
# [4] = ATG_EGR_CIS: Attagene CIS-FACTORIAL HepG2 Assay for human Early Growth Response 1 (EGR1) (AID 2282938); conditions: HepG2 Attagene CIS-FACTORIAL EGR reporter mRNA; actives raise or lower the signal
# In short: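 After 24 h compound exposure, RNA from reporter-transfected HepG2 cells was reverse-transcribed, PCR-amplified, fluorescently labelled and resolved by capillary electrophoresis. EGR1 reporter transcript changes, up or down, were fitted against DMSO, reflecting endogenous transcription-factor activity.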
# [5] = ATG_M_19_CIS: Attagene CIS-FACTORIAL HepG2 Assay for M19 Transcription Factor (Internal Marker) (AID 2282939); conditions: HepG2 Attagene CIS-FACTORIAL M19 internal marker reporter; actives raise or lower the signal
# In short: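 Readout: fluorescent reporter-transcript fragments by capillary electrophoresis after RT-PCR. Human HepG2 liver cells carried transfected MRTU constructs reporting endogenous transcription-factor activity; exposure 24 h. Gain or loss of signal fitted relative to DMSO.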
# [6] = ATG_Ets_CIS: Attagene CIS-FACTORIAL HepG2 Assay for human Erythroblast Transformation Specific (ETS) (AID 2282941); conditions: HepG2 ETS cis-reporter transcription, actives raise or lower the signal
# In short: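 HepG2 cells transiently transfected with cis-promoter reporter transcription units were dosed for 24 h; reporter mRNA was measured by RT-PCR, 6-FAM primer extension, HpaI digestion and capillary electrophoresis, with bidirectional fitting against DMSO baseline.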
# [7] = molecular target: Hepatocyte nuclear factor 3-beta (Homo sapiens) (UniProt Q9Y261); test: ATG_FoxA2_CIS: Attagene CIS-FACTORIAL HepG2 Assay for human Forkhead box A2 (FOXA2) (AID 2282942); conditions: HepG2 cis-reporter transcription factor activity, 24 h; actives raise or lower the signal
# Sequence of Hepatocyte nuclear factor 3-beta (Homo sapiens) (Q9Y261 whole entry, looked up): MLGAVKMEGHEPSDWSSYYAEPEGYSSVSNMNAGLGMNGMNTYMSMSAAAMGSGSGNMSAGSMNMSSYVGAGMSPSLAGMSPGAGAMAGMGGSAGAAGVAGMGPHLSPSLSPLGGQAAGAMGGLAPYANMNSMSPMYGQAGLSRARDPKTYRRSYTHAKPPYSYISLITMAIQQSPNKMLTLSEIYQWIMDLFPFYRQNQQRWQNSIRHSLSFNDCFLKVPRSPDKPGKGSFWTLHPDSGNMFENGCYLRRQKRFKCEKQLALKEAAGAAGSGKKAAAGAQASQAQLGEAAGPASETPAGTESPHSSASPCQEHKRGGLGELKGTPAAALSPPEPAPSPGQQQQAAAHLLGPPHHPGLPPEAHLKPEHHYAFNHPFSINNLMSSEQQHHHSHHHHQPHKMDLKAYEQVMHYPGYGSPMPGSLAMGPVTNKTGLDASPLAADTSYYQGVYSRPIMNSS
# In short: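 Endogenous transcription factor activity is captured via cis-element-driven reporter transcripts in transfected HepG2. Total RNA taken at 24 h post-dosing; labelled RT-PCR products resolved by capillary electrophoresis. Gain or loss fitted versus DMSO.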
# [8] = ATG_FoxO_CIS: Attagene CIS-FACTORIAL HepG2 Assay for human Forkhead box O (FoxO) (AID 2282943); conditions: HepG2 Attagene cis-reporter, FoxO element, mRNA; actives raise or lower the signal
# In short: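 Transfected HepG2 reporter cells exposed to test chemical for 24 h; reporter RNA measured by reverse transcription, PCR and fluorescent capillary electrophoresis; curves fitted for increases and decreases against DMSO.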
# [9] = ATG_GATA_CIS: Attagene CIS-FACTORIAL HepG2 Assay for human GATA Binding Protein (AID 2282944); conditions: HepG2 GATA cis-element reporter, Attagene multiplex mRNA; actives raise or lower the signal
# In short: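 Read-out: fluorescent reporter mRNA fragments resolved by capillary electrophoresis after RT-PCR. Human liver HepG2 cells carried transiently transfected cis-regulated reporter constructs; chemicals incubated 24 h; gain or loss of signal fitted relative to DMSO.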
# [10] = ATG_GLI_CIS: Attagene CIS-FACTORIAL HepG2 Assay for human Zinc Finger Protein GLI1 (AID 2282945); conditions: HepG2, Attagene cis-factorial reporter mRNA, GLI element; actives raise or lower the signal
# In short: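 Transiently transfected HepG2 cells report endogenous transcription factor activity via cis-element-driven reporter units. After 24 h compound exposure, reporter mRNA was measured by RT-PCR with capillary electrophoresis; bidirectional fitting against DMSO baseline.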
# [11] = molecular target: Bile acid receptor (Homo sapiens) (UniProt Q96RI1); test: ATG_IR1_CIS: Attagene CIS-FACTORIAL HepG2 Assay for human Nuclear Receptor Subfamily 1 Group H Member 4 (NR1H4), IR1 submotif (AID 2282946); conditions: IR1 reporter transcription, actives raise or lower the signal
# Sequence of Bile acid receptor (Homo sapiens) (Q96RI1 whole entry, looked up): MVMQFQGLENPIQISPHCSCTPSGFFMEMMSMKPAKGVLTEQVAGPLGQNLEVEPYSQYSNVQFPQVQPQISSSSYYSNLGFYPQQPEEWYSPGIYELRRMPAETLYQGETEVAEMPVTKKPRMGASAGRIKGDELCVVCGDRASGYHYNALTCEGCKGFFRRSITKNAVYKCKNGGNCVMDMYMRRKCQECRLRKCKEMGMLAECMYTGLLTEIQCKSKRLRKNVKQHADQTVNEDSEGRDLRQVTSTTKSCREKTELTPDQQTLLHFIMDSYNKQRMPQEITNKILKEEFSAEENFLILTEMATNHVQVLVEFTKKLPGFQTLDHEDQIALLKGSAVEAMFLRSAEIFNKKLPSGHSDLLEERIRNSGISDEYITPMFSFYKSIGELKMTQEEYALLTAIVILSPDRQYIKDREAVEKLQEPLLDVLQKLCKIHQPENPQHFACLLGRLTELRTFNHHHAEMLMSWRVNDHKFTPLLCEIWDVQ
# In short: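 HepG2 cells transiently transfected with multiple cis-promoter-driven reporter units to measure endogenous transcription factor activity; 24 h exposure. Reporter mRNA read by RT-PCR, FAM labelling, HpaI digestion and capillary electrophoresis. Bidirectional fit versus DMSO.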
# [12] = ATG_GRE_CIS: Attagene CIS-FACTORIAL HepG2 Assay for human Glucocorticoid Response Elements (GRE) (AID 2282947); conditions: HepG2 GRE cis-reporter, Attagene multiplex mRNA; actives raise or lower the signal
# In short: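 Transiently transfected HepG2 cells carrying GRE cis-reporter units (endogenous TF activity) dosed 24 h; reporter mRNA quantified by RT-PCR, 6-FAM labelling, HpaI digestion and capillary electrophoresis. Bidirectional fit versus DMSO baseline.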
# [13] = ATG_ISRE_CIS: Attagene CIS-FACTORIAL HepG2 Assay for human Interferon Regulatory Factor 1 (IRF1) binding to an Interferon-Stimulated Response Element (ISRE) (AID 2282948); conditions: HepG2 ISRE cis-reporter (Attagene), mRNA transcription readout; actives raise or lower the signal
# In short: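 HepG2 cells transiently transfected with multiplexed cis-promoter reporter units; after 24 h compound exposure, reporter mRNA quantified by RT-PCR, FAM labelling, HpaI digestion and capillary electrophoresis. Bidirectional fit versus DMSO baseline.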
# [14] = ATG_M_32_CIS: Attagene CIS-FACTORIAL HepG2 Assay for M32 Transcription Factor (Internal Marker) (AID 2282949); conditions: HepG2 Attagene cis-factorial M32 reporter, mRNA; actives raise or lower the signal;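 further: background control marker of the multiplexed CIS panel rather than a real target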
# In short: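 HepG2 cells transiently transfected with multiplexed cis-regulated reporter units, dosed 24 h. Reporter mRNA quantified by RT-PCR, 6-FAM labelling, HpaI digestion and capillary electrophoresis; bidirectional fit vs DMSO.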
# [15] = ATG_M_06_CIS: Attagene CIS-FACTORIAL HepG2 Assay for M06 Transcription Factor (Internal Marker) (AID 2282950); conditions: HepG2 Attagene CIS-FACTORIAL M06 internal marker reporter; actives raise or lower the signal
# In short: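 Terse: HepG2, transient MRTU transfection (FuGene 6), 24 h dosing; total RNA, oligo(dT) RT, PCR, FAM label, HpaI cut, capillary electrophoresis; bidirectional fit vs DMSO baseline; background-control endpoint.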
# [16] = molecular target: Hypoxia-inducible factor 1-alpha (Homo sapiens) (UniProt Q16665); test: ATG_HIF1a_CIS: Attagene CIS-FACTORIAL HepG2 Assay for human Hypoxia Inducible Factor 1 (HIF1A) (AID 2282951); conditions: HepG2 Attagene cis-factorial HIF1a reporter transcription; actives raise or lower the signal
# Sequence of Hypoxia-inducible factor 1-alpha (Homo sapiens) (Q16665 whole entry, looked up): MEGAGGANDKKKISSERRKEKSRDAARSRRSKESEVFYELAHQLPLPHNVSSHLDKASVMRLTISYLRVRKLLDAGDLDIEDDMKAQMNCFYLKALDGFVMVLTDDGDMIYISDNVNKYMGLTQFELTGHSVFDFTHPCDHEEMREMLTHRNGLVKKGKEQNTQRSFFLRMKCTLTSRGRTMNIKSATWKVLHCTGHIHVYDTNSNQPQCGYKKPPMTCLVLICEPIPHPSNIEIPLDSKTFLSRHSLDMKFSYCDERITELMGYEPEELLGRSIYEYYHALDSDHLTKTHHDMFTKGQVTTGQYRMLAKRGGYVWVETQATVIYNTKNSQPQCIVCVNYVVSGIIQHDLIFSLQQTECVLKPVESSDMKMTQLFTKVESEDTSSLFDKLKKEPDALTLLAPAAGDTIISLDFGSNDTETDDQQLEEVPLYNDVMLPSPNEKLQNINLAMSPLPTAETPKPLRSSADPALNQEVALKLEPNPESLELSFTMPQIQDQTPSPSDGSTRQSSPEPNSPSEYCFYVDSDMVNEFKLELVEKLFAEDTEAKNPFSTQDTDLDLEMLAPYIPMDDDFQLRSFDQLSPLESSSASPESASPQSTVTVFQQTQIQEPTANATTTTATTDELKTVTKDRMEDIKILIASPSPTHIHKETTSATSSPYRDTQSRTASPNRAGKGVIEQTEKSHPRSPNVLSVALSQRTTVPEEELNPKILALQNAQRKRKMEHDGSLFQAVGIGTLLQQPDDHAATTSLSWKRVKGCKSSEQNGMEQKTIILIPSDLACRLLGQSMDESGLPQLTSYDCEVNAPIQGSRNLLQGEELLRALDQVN
# In short: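 Activity is fitted in both directions relative to DMSO. Reporter transcripts are read by RT-PCR, fluorescent primer extension and capillary electrophoresis after 24 h chemical treatment. The cells are HepG2 carrying transiently transfected cis-element-driven reporter units responding to endogenous factors.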
# [17] = molecular target: Hepatocyte nuclear factor 6 (Homo sapiens) (UniProt Q9UBC0); test: ATG_HNF6_CIS: Attagene CIS-FACTORIAL HepG2 Assay for human Hepatocyte Nuclear Factor 6 (HNF6) (AID 2282952); conditions: HepG2 Attagene cis-factorial HNF6 reporter transcription; actives raise or lower the signal
# Sequence of Hepatocyte nuclear factor 6 (Homo sapiens) (Q9UBC0 whole entry, looked up): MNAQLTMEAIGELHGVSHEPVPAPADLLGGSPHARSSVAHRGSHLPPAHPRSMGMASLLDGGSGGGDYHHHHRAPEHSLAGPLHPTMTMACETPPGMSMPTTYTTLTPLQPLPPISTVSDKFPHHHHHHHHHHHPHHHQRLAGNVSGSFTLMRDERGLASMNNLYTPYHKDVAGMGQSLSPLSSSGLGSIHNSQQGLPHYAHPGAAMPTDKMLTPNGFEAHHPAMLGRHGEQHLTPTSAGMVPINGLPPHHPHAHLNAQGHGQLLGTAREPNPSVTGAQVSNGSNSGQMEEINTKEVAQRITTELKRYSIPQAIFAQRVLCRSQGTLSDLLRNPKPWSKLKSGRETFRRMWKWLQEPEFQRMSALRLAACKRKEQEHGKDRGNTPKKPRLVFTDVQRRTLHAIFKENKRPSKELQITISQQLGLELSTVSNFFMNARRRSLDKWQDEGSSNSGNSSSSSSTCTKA
# In short: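 Cells are HepG2 carrying transiently transfected cis-promoter reporter units. Treatment lasts 24 h, after which reporter transcripts are reverse-transcribed, amplified, FAM-labelled and sized by capillary electrophoresis. DMSO serves as baseline.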
# [18] = molecular target: Heat shock factor protein 1 (Homo sapiens) (UniProt Q00613); test: ATG_HSE_CIS: Attagene CIS-FACTORIAL HepG2 Assay for human Heat Shock Transcription Factor 1 (HSE) (AID 2282953); conditions: HepG2 HSE cis-reporter, Attagene RNA transcription; actives raise or lower the signal
# Sequence of Heat shock factor protein 1 (Homo sapiens) (Q00613 whole entry, looked up, the tested form may be a part): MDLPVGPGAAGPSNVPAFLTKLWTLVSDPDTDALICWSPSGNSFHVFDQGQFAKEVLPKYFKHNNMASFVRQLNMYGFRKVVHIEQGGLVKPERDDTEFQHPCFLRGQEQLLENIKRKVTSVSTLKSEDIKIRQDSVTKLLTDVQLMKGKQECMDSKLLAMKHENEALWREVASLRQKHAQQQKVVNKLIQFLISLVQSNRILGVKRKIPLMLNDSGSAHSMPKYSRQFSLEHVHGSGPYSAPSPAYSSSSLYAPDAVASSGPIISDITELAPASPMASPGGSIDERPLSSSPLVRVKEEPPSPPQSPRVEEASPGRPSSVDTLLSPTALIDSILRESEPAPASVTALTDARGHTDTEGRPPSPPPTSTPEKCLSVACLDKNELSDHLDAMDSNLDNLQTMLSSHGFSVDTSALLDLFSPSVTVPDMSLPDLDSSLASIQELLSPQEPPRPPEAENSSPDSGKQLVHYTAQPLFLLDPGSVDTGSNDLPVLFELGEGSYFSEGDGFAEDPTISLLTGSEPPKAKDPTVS
# In short: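 Read-out: fluorescence of reporter-specific RT-PCR fragments separated by capillary electrophoresis. HepG2 carrying transfected cis-element reporter units; 24 h dosing; activity fitted in both directions relative to DMSO baseline.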
# [19] = ATG_ERE_CIS: Attagene CIS-FACTORIAL HepG2 Assay for Estrogen Response Element (ERE) (AID 2282940); conditions: HepG2 ERE cis-reporter, Attagene RNA transcript; actives raise or lower the signal
# In short: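 Readout: reporter mRNA induction by RT-PCR, FAM-labelled primer extension, HpaI digestion and capillary electrophoresis, 24 h after dosing transfected HepG2 cells. Endogenous transcription factors act on cis-element-regulated reporters. Gain or loss fitted against DMSO.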
# [20] = ATG_MRE_CIS: Attagene CIS-FACTORIAL HepG2 Assay for human Metal Responsive Element (MRE) (AID 2282954); conditions: HepG2 MRE cis-reporter transcription, Attagene multiplex; actives raise or lower the signal
# In short: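 HepG2 cells transiently transfected with cis-element-driven reporter units; mRNA measured 24 h after dosing. Reporter transcripts quantified by RT-PCR, FAM labelling, HpaI digestion and capillary electrophoresis; bidirectional fit versus DMSO.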
smiles,measurement,setting,value
COC(=O)CSc1cc(N=c2sc(=O)n3n2CCCC3)c(F)cc1Cl,outcome,[1],inactive
same,outcome,[2],inactive
same,outcome,[3],inactive
same,outcome,[4],inactive
same,outcome,[5],inactive
same,outcome,[6],inactive
same,outcome,[7],inactive
same,outcome,[8],inactive
same,outcome,[9],inactive
same,outcome,[10],inactive
same,outcome,[11],inactive
same,outcome,[12],inactive
same,outcome,[13],inactive
same,outcome,[14],inactive
same,outcome,[15],inactive
same,outcome,[16],inactive
same,outcome,[17],inactive
same,outcome,[18],inactive
COC(=O)c1ccc(I)cc1S(=O)(=O)NC(=O)Nc1nc(C)nc(OC)n1,outcome,[1],inactive
same,outcome,[2],inactive
same,outcome,[3],inactive
same,outcome,[4],inactive
same,outcome,[5],inactive
same,outcome,[6],inactive
same,outcome,[7],inactive
same,outcome,[8],inactive
same,outcome,[9],inactive
same,outcome,[10],inactive
same,outcome,[12],inactive
same,outcome,[13],inactive
same,outcome,[15],inactive
same,outcome,[17],inactive
same,outcome,[18],inactive
CCCCCOC(=O)COc1cc(N2C(=O)C3=C(CCCC3)C2=O)c(F)cc1Cl,outcome,[1],inactive
same,AC50,[2],50 µM (active)
same,outcome,[3],inactive
same,outcome,[4],inactive
same,outcome,[5],inactive
same,outcome,[19],inactive
same,outcome,[6],inactive
same,outcome,[7],inactive
same,outcome,[8],inactive
same,outcome,[9],inactive
same,outcome,[10],inactive
same,outcome,[12],inactive
same,outcome,[13],inactive
same,outcome,[14],inactive
same,outcome,[15],inactive
same,outcome,[16],inactive
same,outcome,[17],inactive
same,AC50,[18],87.6 µM (active)
same,outcome,[20],inactive
O=C(O)c1ccccc1,outcome,[1],inactive
same,outcome,[2],inactive
same,outcome,[3],inactive
same,outcome,[4],inactive
same,outcome,[5],inactive
same,outcome,[19],inactive
same,outcome,[6],inactive
same,outcome,[7],inactive
same,outcome,[8],inactive
same,outcome,[9],inactive
same,outcome,[10],inactive
same,outcome,[13],inactive
same,outcome,[15],inactive
same,outcome,[17],inactive
CCCCCCC(C)OC(=O)COc1nc(F)c(Cl)c(N)c1Cl (configuration not stated),outcome,[1],inactive
same,outcome,[2],inactive
same,outcome,[3],inactive
same,outcome,[4],inactive
same,outcome,[5],inactive
same,outcome,[6],inactive
same,outcome,[7],inactive
same,outcome,[8],inactive
same,outcome,[9],inactive
same,outcome,[10],inactive
same,outcome,[13],inactive
same,outcome,[14],inactive
same,outcome,[15],inactive
same,outcome,[16],inactive
same,outcome,[17],inactive
same,outcome,[18],inactive
CCCOC(=O)NCCCN(C)C,outcome,[1],inactive
same,outcome,[2],inactive
same,outcome,[3],inactive
same,outcome,[4],inactive
same,outcome,[5],inactive
same,outcome,[6],inactive
same,outcome,[7],inactive
same,outcome,[8],inactive
same,outcome,[9],inactive
same,outcome,[10],inactive
same,outcome,[13],inactive
same,outcome,[14],inactive
same,outcome,[15],inactive
same,outcome,[17],inactive
same,outcome,[20],inactive
